Compound activity as filed in PubChem.
Most compounds without a hit are left out; they make up all but 3.1% or so of the library.
MEKK3 PB1 HTS: modulators of MEKK3-MEK5 PB1 binding, primary screen, biochemical, wildtype MEKK3, multiplex bead flow cytometry, Alexa488-MEK5. Mitogen-activated protein kinase kinase kinase 3 (Homo sapiens), Q99759. bead-based flow cytometry, Alexa488-MEK5 binding to MEKK3; actives lie on both sides; 0 = blocked by unlabeled MEK5, 100 = vehicle. binding response (% of control), % at 10 µM. 290,000 compounds, 1.4% hits. AID 1529, 2009;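 active means binding response more than 3 SD above or below the average of its plate-row segment, actives on both sides; inconclusive means wells at one plate position flagged as instrument error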;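 further: Alexa488 bead fluorescence after subtracting the streptavidin-only scavenger bead signal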
Target sequence (Q99759 whole entry, looked up): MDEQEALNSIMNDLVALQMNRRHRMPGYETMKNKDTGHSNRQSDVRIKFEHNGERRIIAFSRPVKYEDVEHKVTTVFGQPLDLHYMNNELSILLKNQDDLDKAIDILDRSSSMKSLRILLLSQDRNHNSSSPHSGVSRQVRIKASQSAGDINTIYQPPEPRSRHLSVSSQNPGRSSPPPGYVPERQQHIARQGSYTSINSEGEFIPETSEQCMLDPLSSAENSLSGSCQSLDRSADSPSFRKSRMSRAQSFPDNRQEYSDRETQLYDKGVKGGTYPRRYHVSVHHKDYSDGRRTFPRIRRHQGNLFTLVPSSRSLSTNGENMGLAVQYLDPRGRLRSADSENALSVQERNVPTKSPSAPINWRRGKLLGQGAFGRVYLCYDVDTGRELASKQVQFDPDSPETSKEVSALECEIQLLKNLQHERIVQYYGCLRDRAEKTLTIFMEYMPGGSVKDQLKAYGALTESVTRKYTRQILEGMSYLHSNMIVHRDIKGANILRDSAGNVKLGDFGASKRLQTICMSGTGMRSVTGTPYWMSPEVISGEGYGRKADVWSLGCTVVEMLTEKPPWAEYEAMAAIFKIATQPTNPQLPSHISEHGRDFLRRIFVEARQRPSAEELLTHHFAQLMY
MEKK2wt PB1 HTS: modulators of MEK5 binding to wildtype MEKK2, primary screen, biochemical, multiplex bead flow cytometry, Alexa488-MEK5; Alexa488-MEK5 binding to MEKK2 WT; actives lie on both sides; 290,000 compounds, 1.1% hits; Mitogen-activated protein kinase kinase kinase 2 (Homo sapiens), Q9Y2U5; binding response (% of control), % at 10 µM; in the data active means binding response below about 67% or above about 130%; inconclusive means no clear call, values can overlap the other calls; inactive means in between
PREPL inh: PREPL enzyme inhibitors, primary screen, biochemical, fluorescence polarization; Prolyl endopeptidase-like (Homo sapiens), Q4J6C6; recombinant PREPL, fluorescence polarization activity-based probe; inhibition, % at 5.96 µM; 320,000 compounds, 0.68% hits; in the data active means inhibition above about 43%
MEKK2mut PB1 HTS: MEK5 binding signal on mutant MEKK2 PB1, primary screen, biochemical, multiplex bead flow cytometry, Alexa488-MEK5. Alexa488-MEK5 binding to MEKK2 mutant. percent response, % at 10 µM. 290,000 compounds, 0.35% hits; in the data active means percent response above about 24%, passing the limit was not always enough
UBC13 polyUb: UBC13 polyubiquitin chain formation inhibitors, primary screen, biochemical, TR-FRET, uHTS; 330,000 compounds, 0.47% hits; AID 485273, 2010; inhibition, % at 20 µM; in the data active means inhibition above about 45%, passing the limit was not always enough; inconclusive means no clear call, values can overlap the other calls
ATG4B inhibitor: ATG4B protease inhibitors, primary screen, biochemical, fluorescence, uHTS; 340,000 compounds, 0.51% hits; ATG4B cleavage of LC3-PLA2, NBD-HPC fluorescence, 1 h; AID 504462, 2011; inhibition, % at 8.33 µM; Cysteine protease ATG4B (Homo sapiens), Q9Y4P1; in the data active means inhibition above about 40%
Casp3 UBC13 ctr: CASP3 inhibitor validation, counterassay for project on UBE2N polyubiquitination blockers, biochemical, one dose. inhibition, % at 20 µM. 1,400 compounds, 4% hits. AID 488856, 2010. Recombinant caspase-3, Caspase-Glo 3/7 luminescence, 60 min. shares compounds with UBC13 polyUb;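 active means mean inhibition across replicates above about 26%, limit read from the data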
UBC13 confirm: UBC13 polyubiquitination inhibitors, single-point retest, confirmation, biochemical, TR-FRET, single concentration | 1,400 compounds, 68% hits | shares compounds with UBC13 polyUb | inhibition, % at 10 µM; in the data active means inhibition above about 45%; inconclusive means no clear call, values can overlap the other calls
A number is an active result; - = inactive; ? = inconclusive; . = no result shown.

SMILES	MEKK3 PB1 HTS	MEKK2wt PB1 HTS	PREPL inh	MEKK2mut PB1 HTS	UBC13 polyUb	ATG4B inhibitor	Casp3 UBC13 ctr	UBC13 confirm
Cc1cccc(C(=O)NC(=S)Nc2c(C)n(C)n(-c3ccccc3)c2=O)c1	-	-	-	-	.	-	.	.
C#CCOCCOCCOCCNc1nc(N2CCN(C(=O)CCCCCCCCCCNC(=O)[C@H]([C@@H](C)CC)n3cc(CCCCCN)nn3)CC2)nc(N2CCN(C(=O)CCCCCCCCCCNC(=O)[C@H](CCCCN)n3cc(CCCC(=O)O)nn3)CC2)n1	.	.	-	.	114	-	-	105
Cc1ccc(Nc2nnc(-c3ccccc3N)o2)cc1C	-	-	-	-	46	-	39	-
NC(=S)N=Nc1c(O)n(CCCl)c2ccccc12	-	-	-	-	90	-	-	85
CN(C)CCNC=C(C(=O)Nc1ccc(Cl)cc1Cl)C(=O)Nc1ccc(Cl)cc1Cl	-	-	-	-	56	-	-	80
COc1ccc(C(C)=O)cc1CN1C(=O)NC(c2ccccc2)(c2ccccc2)C1=O	-	-	-	-	-	-	.	.
Cc1cc(C)nc(NC(=O)c2ccc([N+](=O)[O-])c(C)c2)n1	-	-	-	-	-	-	.	.
O=S(Cc1ccc(Cl)cc1)c1ccccc1 (stereo not given)	.	.	.	.	.	-	.	.
O=C(CSCc1ccc([N+](=O)[O-])cc1)N/N=C/c1ccncc1	-	-	-	-	68	-	-	75
CC(C)c1ccc(C2OCC(C)([N+](=O)[O-])CO2)cc1 (stereo not given)	.	.	.	.	.	-	.	.
O=C(Cc1ccc(F)cc1)NC1CCS(=O)(=O)C1 (stereo not given)	.	.	-	.	-	-	.	.
CC(OC(=O)Cc1ccc(Br)cc1)C(=O)NC1CCCC1 (stereo not given)	.	.	-	.	-	-	.	.
COC(=O)c1c(-c2ccc(S(C)(=O)=O)cc2)sc2ccc(OC)cc12	.	.	-	.	54	-	-	-
COc1cc2c(cc1NC(=O)COc1ccccc1OC)oc1ccccc12	-	-	-	-	-	-	.	.
NC(=O)c1ccc(Cn2c(C(=O)c3cc(Cl)c(N)c(Cl)c3)c3ccccc3[n+]2[O-])cc1	.	.	-	.	98	-	-	95
NCCCn1c(C(=O)c2cc(Cl)c(N)c(Cl)c2)c2ccc(C(F)(F)F)cc2[n+]1[O-]	.	.	-	.	103	-	-	111
NNC(=O)c1ccc(CN2C(=O)c3cccc4cccc2c34)cc1	-	-	-	-	96	-	-	108
CCCCCCSc1cc(-c2nc3cc(C)ccn3c2NC2CCCCC2)ccc1OC	.	.	-	.	51	-	-	-
COc1ccc(CCNC(=O)Cc2ccc(NS(=O)(=O)c3ccc(F)cc3)cc2)cc1OC	.	.	-	.	-	-	.	.
CCCCn1c(N)c(N(CCOC)C(=O)c2ccc(C)o2)c(=O)[nH]c1=O	.	.	-	.	-	-	.	.
COC(=O)C1=C(C)N(Cc2ccccc2)C(=NCC(C)C)N[C@H]1c1cccc(C(F)(F)F)c1	.	.	-	.	72	-	-	74
O=C(CSc1nc2ccsc2c(=O)n1Cc1ccc(C(=O)O)cc1)NCc1ccco1	-	-	-	-	61	-	-	60
CCOC(=O)c1c(S(=O)(=O)N2CCCC(C(=O)Nc3ccc(C)cn3)C2)c(C)n(C)c1C (stereo not given)	-	-	-	-	-	-	.	.
CC(C)Cc1ccc(CN2CCCC(NC(=O)CCN3CCCCC3=O)C2)cc1 (stereo not given)	-	-	-	-	-	-	.	.
COCCN(C(=O)CCC(=O)Nc1ccccn1)C(C(=O)NC(C)C)c1ccc(C)cc1 (stereo not given)	-	-	-	-	-	-	.	.
SMILES	MEKK3 PB1 HTS	MEKK2wt PB1 HTS	PREPL inh	MEKK2mut PB1 HTS	UBC13 polyUb	ATG4B inhibitor	Casp3 UBC13 ctr	UBC13 confirm
COCCC(=O)N1CCC(Oc2ccc(C(=O)N3CCCC(CCCO)C3)cc2)CC1 (stereo not given)	-	-	-	-	-	-	.	.
COC(=O)C1=C(C)N(Cc2ccccc2)C(=NCC(C)C)N[C@H]1c1cccc(F)c1	.	.	-	.	51	-	-	-
Cc1ccc(S(=O)(=O)NCc2ccc3[nH]c(C)cc3c2)cc1	-	-	-	-	-	-	.	.
O=C(CCc1nnc2ccc(N3CCOCC3)nn12)Nc1ccc(F)cc1F	-	-	-	-	-	-	.	.
C=CC[C@H]1CC(Cc2ccccc2)=C[C@H](CC=C)N1	-	-	-	-	-	-	.	.
CCc1cccc(CC)c1NC(=O)C1CCN(C(=O)c2ccco2)CC1	-	-	-	-	-	-	.	.
O=C(CCCCCN1C(=O)c2cccc3cccc(c23)C1=O)NC1CCS(=O)(=O)C1 (stereo not given)	-	-	-	-	83	-	-	98
Cc1nn(Cc2ccc(Cl)cc2Cl)c(C)c1NC(=O)c1ccc(COc2cc(Cl)ccc2Cl)o1	-	-	-	-	-	-	.	.
C#CCOCCOCCOCCNc1nc(N2CCN(C(=O)[C@H](CCCCN)n3cc([C@@H](N)CO)nn3)CC2)nc(N2CCN(C(=O)[C@H](Cc3ccc(O)cc3)n3cc([C@@H](N)CC(C)C)nn3)CC2)n1	-	-	-	-	-	-	.	.
CCCCOc1ccc(-c2cnc3ccccc3n2)cc1	-	-	-	-	54	-	93	?
CCOC(=O)c1cc(-c2ccncc2)nc2c1c(C)nn2C	-	-	-	-	113	-	-	?
COCCn1nnnc1CN1CCC(C)CC1	-	-	-	-	-	-	.	.
CCC(=O)NC(C)c1cc(Cl)c2ccccc2c1O (stereo not given)	.	.	-	.	51	-	-	-
O=C(CNC(=O)CNC(=O)c1ccc(Cl)cc1Cl)NCc1cccc(Cl)c1	-	-	-	-	-	-	.	.
Cc1ccc(-n2c(SCC(=O)NC3CCS(=O)(=O)C3)nc3ccccc3c2=O)cc1C (stereo not given)	.	.	-	.	-	-	.	.
CCNC(C(=O)c1c[nH]c2c(CC)cccc12)c1ccccc1 (stereo not given)	-	-	-	-	50	-	-	64
COc1ccccc1C(=O)Nc1cc2c(cc1C(=O)O)OCCCO2	-	-	-	-	-	-	.	.
O=C1CCCN1C(=O)CSc1ncnc2sccc12	.	.	.	.	-	-	.	.
CCCCNc1c(-c2ccc(OC)c(SC3CCCCC3)c2)nc2cc(C)ccn12	.	.	-	.	50	-	-	-
